Compound activity (PubChem BioAssay)
This is one part of a sample in which hits are shown more often than they occur.
KDM5B inhibitor – inhibitors of human KDM5B histone demethylase; KDM5B demethylase, FDH-coupled NADH fluorescence (FDH is formaldehyde dehydrogenase); 220,000 compounds, 2.6% hits; Q9UGL1; Potency, µM (titrated, usually from 57.7 µM), hits mostly inhibitors; AID 1347165; active = well fitted inhibition curve with a large enough effect; also: 0% is about no effect; nearly all actives have a fitted effect of over 70% in size
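qHTS format, multiple compound concentrations. Buffer 50 mM HEPES pH 7.5/0.01% Tween-20; 200 nM KDM5BΔAP final; 10 min compound preincubation; substrate-mix levels 12.5 µM peptide, 25 µM α-KG, 0.25 mM NAD⁺; 30 min RT; ΔRFU.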
An asterisk follows results filed as active; i = inactive. Potency is read from the fitted curve at half-maximal effect.

SMILES | KDM5B inhibitor
O=C1CCN(Cc2ccc(F)cc2F)CCOCCN1 | i
Cn1nc(C(=O)NCc2ccco2)c2ccccc2c1=O | i
CCc1nc2c(=O)n(CC(=O)NCc3cccnc3)nc(C)c2s1 | i
CC(C)Cc1cc(C[C@@H]2C[C@H](NC(=O)C(C)(C)C)C2(C)C)no1 | i
O=C(N[C@H](c1cccs1)C1CC(O)C1)c1cnn2cc(CCO)cnc12 (some centres undefined) | 14.1µM*
COc1ccc(NC(=O)Cn2ccn3nc4c(c3c2=O)CCCCC4)cc1Cl | 28.2µM*
CCOc1ccc(-c2cc3c(=O)n(CCNC(=O)c4ccoc4)ccn3n2)cc1 | 22.4µM*
Cc1ccccc1Nc1nc(C(=O)N2CCCC2)cs1 | i
O=C(NCCCNc1ccccc1)NCc1cccnc1 | i
O=C(N[C@H](c1ccccn1)C1CC(O)C1)c1cc(=O)n(-c2ccccc2)[nH]1 (some centres undefined) | i
CN(C)C[C@@H]1CN(c2ccncn2)C[C@H]1NC(=O)CC1CCCCC1 | i
CCN(C)C(=O)CCc1c(C)nn(-c2ccccc2)c1Oc1ccccc1F | 14.1µM*
Fc1ccc(-c2nnc3ccc(NCCc4ccccn4)nn23)nc1 | 39.8µM*
O=C1CN(C(=O)CCc2c[nH]c3ccccc23)CCN1 | i
COc1cccc(-c2nc(N3CCOCC3)cc3c2CN(CC2CC2)C3=O)c1OC | 35.5µM*
CNCC(=O)NC1CCCN(c2ccc(C(F)(F)F)cn2)C1 (centres undefined) | 28.2µM*
Cc1nnsc1C(=O)N[C@H]1CCN2C(=O)N(c3ccc(F)c(Cl)c3)C(=O)[C@@H]2C1 | i
CCN(CC)C(CNC(=O)Nc1cccc(C(=O)N2CCCCC2)c1)c1ccsc1 (centres undefined) | i
COc1cc2cc(CN3CCC[C@H]3CO)c(-c3cccc(Cl)c3)nc2cc1OC | 25.1µM*
Cc1ccsc1C(=O)NCc1ccc(Cl)cc1 | i
COC[C@@H]1CCCN1Cc1cn(-c2ccccc2C)nc1-c1ccc(OC)c(F)c1 | i
CSc1ccccc1NC(=O)c1cccc(F)c1 | i
Cc1ccc(CN2CCC(CNC(=O)CCc3nnc4ccc(N5CCCCC5)nn34)C2)cc1 (centres undefined) | i
CN(C)C[C@@H]1CN(S(C)(=O)=O)C[C@H]1NC(=O)C1(c2ccccc2)CCCC1 | i
Cc1cc(=O)n2c3ccccc3n(CC(O)CN3CCN(c4ccccc4)CC3)c2c1C#N (centres undefined) | i
SMILES | KDM5B inhibitor
Cc1ccccc1-c1cc(O)c2c(c1)CN(Cc1nccn1C)CCO2 | i
Cc1ccc(-c2ccc3nnc(CNC(=O)c4cnccn4)n3n2)cc1 | 12.6µM*
COCCn1c(SCc2ccc3c(c2)OCO3)nnc1-c1ccc(Cl)cc1 | i
Cc1cccc(NC(=O)Cn2cnc3c2c(=O)n(C)c(=O)n3C)c1C | i
CC(=O)N1CCC2(CC1)CN(C(=O)Cc1csc(N)n1)Cc1ccccc1O2 | i
CCN(CC)Cc1ccccc1CNC(=O)c1nn(C)c(=O)c2ccccc12 | i
Cc1ccc(CNC(=O)CCc2ncc(-c3c(F)cccc3F)o2)cc1F | i
c1cncc(-c2ccnc(N3CCCOC(Cn4cccn4)C3)n2)c1 (centres undefined) | 25.1µM*
CN(C)C[C@@H]1CN(c2ccncn2)C[C@H]1NC(=O)c1ccc2ccccc2n1 | i
CCN(CC)C(=O)C(Sc1nnc(-c2ccc(Cl)cc2Cl)n1N)c1ccccc1 (centres undefined) | i
CCC(C(=O)NC1CCCCC1)n1c(SCc2cccc(F)c2)nc2ccncc21 (centres undefined) | i
COc1ccc2c(C)cc(SCC(=O)N3CCCCCC3)nc2c1 | i
O=C(c1ccc(C(F)(F)F)cc1)N1CCC2(CC1)CC(c1cccc(C(F)(F)F)c1)=NO2 | i
Cc1nc2ncnn2c(N2CCCCCC2)c1Cc1ccccc1 | i
CC1=C[C@@H](CN2C(=O)C(C)=C(C)C2=O)[C@H](C(C)C)C[C@H]1Cc1nc2ccc(C)cc2[nH]1 | i
Cn1nc(-c2nncn2CC2CC2)c2c1CCN(C(=O)c1[nH]nc3c1COc1ccccc1-3)C2 | i
CC[C@@]1(O)CCN(c2nc(N)c3cc(OC)c(OC)cc3n2)C[C@H]1O | 31.6µM*
COc1ccc(-c2nn(C)c(=O)c3ccccc23)cc1NC(=O)COc1cccc(C)c1 | i
O=C(NC1CC1)c1ccc2c(c1)N(Cc1ccccc1)C(=O)CS2=O (centres undefined) | i
CN(C)C[C@@H]1CN(Cc2ccccc2)C[C@H]1NC(=O)c1ccoc1 | i
O=C(N[C@@H]1C[C@H]2CC[C@@H]1C2)c1c(Cl)cccc1Cl | i
O=C(c1ccccc1C(F)(F)F)N1CCc2c(nc3cc[nH]n3c2=O)C1 | 25.1µM*
COc1ccc(C(C)=O)cc1-c1cccc(C(F)(F)F)c1 | i
OC1CC(c2cc(N3CCC(c4nnc5ccccn45)CC3)ncn2)C1 (centres undefined) | i
COc1ccc(-c2cc3c(=O)n(CCNC(=O)c4ccoc4)ccn3n2)cc1 | 20µM*
SMILES | KDM5B inhibitor
CNC(=O)c1ccc2cc[nH]c2n1 | i
CCCc1cc(C(=O)N2CCCC(Cc3ccccc3F)(C(=O)OCC)C2)n(C)n1 (centres undefined) | i
Cc1noc(C)c1S(=O)(=O)N1CCC[C@H](n2c(=O)n(C)c3cccnc32)C1 | i
CN1CCC(NC(=O)C(C)(C)Oc2nn(CCOc3ccccc3)c3ccccc23)CC1 | i
COc1ccc(C(=O)NC(C)c2nncn2C)cc1OC1CCN(C(C)=O)CC1 (centres undefined) | i
Cc1cc(C(=O)N2CCN(CC(=O)NC3CC3)CC2)c2ccccc2n1 | i
Cc1ccc(Cn2c(CCCOc3ccc(Cl)cc3Cl)n[nH]c2=S)cc1 | i
Cc1c(C(=O)N2CCC(C(=O)Nc3ccc4c(c3)OCO4)CC2)oc2ccc(F)cc12 | i
O=c1oc(-c2ccccc2)cc(-c2ccccc2)c1-c1ccccc1 | i
COc1ccc(C(=O)NCc2nnc(SCC(=O)Nc3ccc(C)cc3)n2-c2ccccc2)cc1 | i
CC(Oc1ccccc1Cl)C(=O)NC(c1ccccc1)c1ccccc1 (centres undefined) | i
COc1ccc(-c2ccc3nc(-c4cc(F)cc(F)c4)oc3c2)c(OC)c1OC | i
CCCN1CCN(c2ccc(-c3nc(C)no3)cn2)CC1 | i
COc1ccc(C(=O)N2CCC3(CC2)CC(=O)N(c2ccccc2)c2ccccc2O3)cc1 | i
CCCc1nc(CN(CC)C(=O)c2ccc(NC(=O)C3CCC3)cc2)no1 | i
O=C(c1ccc2c(c1)OCO2)N1C[C@@H]2C[C@H](C1)c1ccc(-c3cccc(C(F)(F)F)c3)c(=O)n1C2 | 28.2µM*
COCc1cc(NCCSCc2ccccc2C)ncn1 | i
COc1ccc(CN(C)S(=O)(=O)c2ccc3c(c2)OCCCO3)cc1OC | i
COc1ccc(C(=O)NC2CCc3nn(CC4CC4)c(=O)n3CC2)c(C)c1 (centres undefined) | i
COc1ccc(NC(=O)c2ccc(Cn3ccn4nc5c(c4c3=O)CCCC5)cc2)cc1 | i
Cc1noc(C)c1-c1cnc2[nH]cc(CC(=O)NCc3cccnc3)c2c1 | 35.5µM*
Cc1cc(C)n2nc(CC(=O)NCc3cc(-c4ccco4)on3)nc2n1 | i
O=C(NC1CC1)c1nc(-c2ccc(F)cc2)c2ccccn12 | 31.6µM*
CC1CCC(NC(=O)c2cc(-c3ccccc3)nc3ccccc23)CC1 (centres undefined) | i
